The list is not random: actives were taken first. Their share in the collection is about 4.2%.
Mac1 fbg inh = inhibitors of human CD11b/CD18 binding to fibrinogen | inhibition, % at 10 µM | K562 CD11b/CD18 adhesion to fibrinogen, ATPlite luminescence; Mn2+ added to activate the integrin | P05107+P11215 | 0.54% of 93,000 active;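 active = primary inhibition of 50% or more at 10 µM, then 40% or more on retest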
Pyk2 oligo antag = antagonists of human Pyk2 oligomerization | z-score (the deposit names both 25 µM and 10 µM) | Q293 cells, Pyk2 FERM NanoBiT luminescence; hits give low values | 0.83% of 99,000 active;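 active = Z-score of -3 or lower, scaled per plate to the spread of control and sample wells; inactive = z-score above -3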;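 also: negative z-score means lost luminescence so less FERM oligomerization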
Mac1 fbg enh = enhancers of human CD11b/CD18 binding to fibrinogen | P05107+P11215 | K562 CD11b/CD18 adhesion to fibrinogen, ATPlite luminescence | activation, % at 10 µM | 0.07% of 93,000 active;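 active = 10 µM primary screen giving 50% or more activity, confirmed by 40% or more on retest at that dose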
Cav3 T inh = blocks human Cav3.2 T-type calcium channel; B-score at 10 µM; Cav3.2-expressing cells, Fluo-4 calcium fluorescence FDSS; hits give low values; 4% of 100,000 active; O95180;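 active = single-dose well whose peak fluorescence ratio is a statistical outlier from its plate by either plate-standardised score or position-corrected B-score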
Ec RNAP inh = inhibitors of Escherichia coli RNA polymerase. 0.2% of 62,000 active. inhibition, %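 (tested at 10 µM)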. P0A8V2. E. coli RNA polymerase, fluorescence transcription assay; in the data active = inhibition above about 20%;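 also: 0% = enzyme without compound and 100% = no enzyme blank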
* = called active by the depositor.

Cc1onc(-c2ccccc2)c1C(=O)Nc1nnc(-c2ccncc2)s1 was read as Mac1 fbg inh 10, Pyk2 oligo antag -3.2*, Mac1 fbg enh 3, Cav3 T inh -1.5 and Ec RNAP inh 7.
`CCOC(=O)c1c(NC(=O)c2ccc(Cl)cc2)csc1C` gave Mac1 fbg inh -17 and Mac1 fbg enh -2.
For CCOC(=O)c1cccc(NC(=O)Nc2cc(OC)ccc2OC)c1 the results were Mac1 fbg inh 8, Pyk2 oligo antag -3.4*, Mac1 fbg enh -1, Cav3 T inh -0.1 and Ec RNAP inh 14.
COc1cccc(-c2csc(N3CCN(C(=S)Nc4ccccc4Cl)CC3)n2)c1 was read as Mac1 fbg inh 1, Pyk2 oligo antag -0.05, Mac1 fbg enh 2 and Cav3 T inh -4.1*.
For Cc1oc(-c2ccccc2)cc1C(=O)Nc1cccc2ccccc12 the results were Mac1 fbg inh -5, Pyk2 oligo antag 0.93, Mac1 fbg enh -1 and Cav3 T inh -5*.
`O=C(COC(=O)C1CC2C=CC1C2)Nc1ccc2c(c1)OC(F)(F)O2` (configuration not stated) gave Pyk2 oligo antag 1.4, Cav3 T inh -5.5* and Ec RNAP inh 5.
`CC1=NN(Cc2ccccc2)C(=O)C1C(c1ccccc1)C(C#N)C#N` (configuration not stated) gave Pyk2 oligo antag -3.6* and Cav3 T inh 1.4.
`N#Cc1ccc(OCc2nnc(SCC(=O)c3ccccc3)n2-c2ccccc2)cc1` gave Pyk2 oligo antag -0.19 and Cav3 T inh 0.23.
Cn1cccc1Cc1nnc(SCC(=O)Nc2cccc(Cl)c2)n1-c1ccc(F)cc1 was read as Mac1 fbg inh 4, Mac1 fbg enh -1, Cav3 T inh -10* and Ec RNAP inh 7.
For O=C(CN(Cc1ccco1)C(=O)c1ccccc1)Nc1ccc(Cl)c(Cl)c1 the results were Pyk2 oligo antag -3.7* and Cav3 T inh -8.7*.
Nc1cc(-c2cccc(F)c2)nn1S(=O)(=O)c1cccc2nsnc12 was read as Cav3 T inh -5.2* and Ec RNAP inh 9.
Brc1cc(Br)c2nc(-c3cccs3)ccc2c1 was read as Mac1 fbg inh 10, Pyk2 oligo antag 0.31, Mac1 fbg enh 7 and Cav3 T inh -0.49.
For Cn1cc([N+](=O)[O-])c(C(=O)Nc2cc(Oc3cccnc3)cc([N+](=O)[O-])c2)n1 the results were Mac1 fbg inh 0, Mac1 fbg enh 2 and Cav3 T inh 0.071.
Screening OCC[C@H]1C[C@H](O)[C@@H](O)[C@@]2(CCCO2)O1 returned Cav3 T inh 0.52.
`COc1ccc(OCCC(=O)OCC(=O)NCc2ccccc2)cc1` gave Mac1 fbg inh -8 and Mac1 fbg enh 6.
`Cc1ccc(C2=N/C(=C\N3CCCCC3)C(=O)O2)cc1` gave Mac1 fbg inh -9, Pyk2 oligo antag -0.38, Mac1 fbg enh 2 and Cav3 T inh 0.59.
Screening CCCCCCCCN1[C@@H](CC(=O)OCC)c2cc(C(F)(F)F)ccc2S1(=O)=O returned Cav3 T inh -4.2*.
Screening COc1ccc(/C=N/NC(=O)c2ccc3ccccc3c2)cc1OS(=O)(=O)c1ccc(NC(C)=O)cc1 returned Pyk2 oligo antag -2.4 and Cav3 T inh -2.1.
`Cc1ccccc1NC(=O)N1CCCC(c2nc(-c3ccc(C(C)C)cc3)no2)C1` (configuration not stated) gave Mac1 fbg inh 92, Pyk2 oligo antag -0.71, Mac1 fbg enh -8 and Cav3 T inh -4.2*.
`CC(C)OC(=O)c1ccc(NC(=O)c2ccco2)cc1` gave Mac1 fbg inh 7, Pyk2 oligo antag -0.57, Mac1 fbg enh -2 and Cav3 T inh 1.
Cc1cccc(C)c1NC(=O)C(=O)NCc1ccccn1 was read as Mac1 fbg inh -1, Pyk2 oligo antag 0.62, Mac1 fbg enh 2 and Cav3 T inh 1.5.
CCc1nc(SCC(=O)Nc2sc(C)c(C)c2C(=O)OC)c2ccccc2n1 was read as Mac1 fbg inh -12, Mac1 fbg enh -2 and Cav3 T inh -0.19.
For O=C(CN1CCN(c2ncc(C(F)(F)F)cc2Cl)CC1)N1CCN(c2ncc(C(F)(F)F)cc2Cl)CC1 the results were Mac1 fbg inh 10, Pyk2 oligo antag 1.7, Mac1 fbg enh 0 and Cav3 T inh -3.2*.
`COc1ccc(/C=C/C(O)=C2/C(=O)N(C)C3(C)CC2c2ccccc2O3)cc1` (configuration not stated) gave Mac1 fbg inh 10, Pyk2 oligo antag -1.3, Mac1 fbg enh 4, Cav3 T inh -5* and Ec RNAP inh 0.
Screening O=C(c1cccc(C(=O)N2CCN(c3ccccc3)CC2)c1)N1CCN(c2ccccc2)CC1 returned Mac1 fbg inh 4, Pyk2 oligo antag 1.7, Mac1 fbg enh 2, Cav3 T inh 0.25 and Ec RNAP inh 4.
Screening CCOC(=O)Cc1csc(NC(=O)COc2ccc(N(C)S(=O)(=O)c3ccc(C)cc3)cc2)n1 returned Mac1 fbg inh 21, Pyk2 oligo antag -3.9*, Mac1 fbg enh -2 and Cav3 T inh -6.5*.
`O=C1CC(c2ccccc2)Cc2nc(N3CCc4ccccc4C3)ncc21` (configuration not stated) gave Pyk2 oligo antag -0.14 and Cav3 T inh -6.2*.
For Cc1sc2ncnc(NCC3CCCO3)c2c1C (configuration not stated) the results were Pyk2 oligo antag 3.6 and Cav3 T inh -7.6*.
`O=C(Cn1c(C(=O)N2CCc3ccccc3C2)cc2sccc21)c1ccccc1` gave Mac1 fbg inh -6, Pyk2 oligo antag -4*, Mac1 fbg enh -2, Cav3 T inh -1.8 and Ec RNAP inh 0.
COc1ccc(Cl)cc1NC(=O)CSc1nnc(Cc2cccn2C)n1-c1ccc(F)cc1 was read as Mac1 fbg inh 10, Mac1 fbg enh 6, Cav3 T inh -6* and Ec RNAP inh 7.
Screening COc1cc(/C=N/N(C)c2ccccc2)ccc1O returned Mac1 fbg inh 12, Pyk2 oligo antag -3*, Mac1 fbg enh -2 and Cav3 T inh -0.038.
`CCOC(=O)CSc1nnc(CSc2nc3sc4c(c3c(=O)[nH]2)CCCC4)n1-c1ccccc1` gave Pyk2 oligo antag 1.7 and Cav3 T inh -6*.
CC(=O)N1CCC(=NNS(=O)(=O)c2cccc([N+](=O)[O-])c2)CC1 was read as Mac1 fbg inh -52, Pyk2 oligo antag 1.4, Mac1 fbg enh 0 and Cav3 T inh 0.28.
COc1ccc(C(=O)Nc2ccc3oc(-c4cccc(Cl)c4)cc(=O)c3c2O)cc1 was read as Cav3 T inh -0.73.
For O=C1NC(=S)SC1=C1CCCC1 the results were Mac1 fbg inh 0, Pyk2 oligo antag 0.28, Mac1 fbg enh 1 and Cav3 T inh 0.13.

Bioassay records as filed in PubChem BioAssay.
